# Screening data: PubChem BioAssay, National Center for Advancing Translational Sciences (NCATS)
# The list is not random: actives were taken first. Their share in the collection is about 19%.
# HT1080NT lethal: kills 2HG-producing HT-1080-NT fibrosarcoma cells; HT-1080-NT fibrosarcoma viability, CellTiter-Glo ATP luminescence, 48 h; Potency, µM (series often up to 46.1 µM), inactives show at the highest dose activity, negative = less viability, most hits filed as cytotoxic; hit rate 1.6% among 360,000; AID 686970;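 also: NT is the 2HG producing partner of a matched IDH1 knockdown line; potency is read from the fitted curve at half-maximal effect; 0% = DMSO-treated cells and -100% = media-only wells without cells; nearly all actives have a fitted effect of over 55% in size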
#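 Viability by CellTiter-Glo luminescence after 48 h compound exposure at 37C of HT-1080-NT cells (750/well, RPMI, 5% FBS). % activity scaled between DMSO wells and medium-only wells, then curve-fitted and categorized by curve class.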
# IL-1B inflam inh: blocks inflammasome-driven IL-1 beta release; activity change, % at 57.5 µM; AID 743279; hit rate 4.7% among 360,000; THP-1 LPS/ATP IL-1B secretion, AlphaLISA, 16 h; active compounds read low; in the data active = activity change below about -50%; inconclusive = mostly about -30% to -49%
#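 THP-1 cells pretreated 1 hr with compounds (up to 57.5 uM final), then stimulated with LPS (250 ng/mL final) plus ATP (1.25 mM final); secreted IL-1B measured by AlphaLISA after 16 hr, decreased signal indicating inhibition.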
# ELG1 DNA repair: blocks ELG1-dependent DNA repair in HEK293T cells | HEK293T ELG1-luciferase reporter, luminescence, 16 h; DNA damage induced by 5-fluorouridine | Potency, µM (titrated, usually from 46.1 µM), inactives show top-dose activity change, negative = inhibition, usual class: inhibitors | hit rate 2.3% among 330,000 | AID 504467; also: potency is read from the fitted curve at half-maximal effect; nearly all actives have a fitted effect of over 55% in size
#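 5-Fluorouridine DNA damage + compound/DMSO, 2,000 cells/well, 16 h, 37 °C/5% CO2. ONE-Glo, 30 min RT, luminescence. Readout = decrease in reporter signal.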
# HT1080 IDH1KD tx: toxicity to HT-1080 IDH1 knockdown cells (counter line). HT-1080 IDH1 knockdown viability, ATP luminescence, 48 h. Potency, µM (doses to about 46.1 µM), for the others: at the highest dose activity, negative = toxicity, usual class: cytotoxic. hit rate 2% among 360,000. AID 686971;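 also: potency is read from the fitted curve at half-maximal effect; 0% = DMSO wells and -100% = cell-free medium wells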
#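 % activity derives from luminescence (CellTiter-Glo), normalised to DMSO and no-cell wells. HT-1080-IDH1KD cells, 750/well, had 48 h compound exposure at 37 °C.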
# DT40 TDP1 CPT: DT40-hTDP1 cell growth loss with CPT | AID 686979 | chicken DT40 Tdp1-/-;hTDP1 cells + 20 nM CPT, ATP luminescence, 48 h | hit rate 12% among 420,000 | Potency, µM (series often up to 46.2 µM), inactives show at the highest dose activity change, negative = growth inhibition, hits mostly inhibitors; also: potency is read from the fitted curve at half-maximal effect; nearly all actives have a fitted effect of over 55% in size
#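 Chicken DT40 Tdp1-/- cells stably complemented with human TDP1 were seeded at 400 cells/well in medium containing 20 nM camptothecin, exposed to pin-transferred compounds, and grown at 37 °C for at least 48 hr. Viability was read as ATP luminescence.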
# TDP1 cell noCPT: qHTS for Inhibitors of human tyrosyl-DNA phosphodiesterase 1 (TDP1): qHTS in cells in absence of CPT; DT40 Tdp1-/- hTDP1 cells, no CPT, ATP luminescence, 48 h; Potency, µM (doses to about 46.2 µM), for the others: top-dose activity change, negative = growth inhibition, most hits filed as inhibitors; hit rate 15% among 420,000; AID 686978, 2013; also: potency is read from the fitted curve at half-maximal effect; nearly all actives have a fitted effect of over 55% in size
#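 Luminescent ATP content (CellTiter-Glo) served as the growth readout. Knockout chicken DT40 cells expressing human TDP1 were exposed to compounds without camptothecin for a minimum 48 hr at 37 °C.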
# An asterisk follows results filed as active; i = inactive; ? = inconclusive; . = no result given; [ ] = dose if it differs, or a comment. Unless noted, calls follow the shape of the dose curve; as a rule, active = well fitted curve in the direction sought with a large enough effect; inconclusive = small, poorly fitted or top-dose-only effect, or another doubt; inactive = no such curve, though single readings can be large; an effect the other way counts as inactive or inconclusive. Unless noted, % is scaled to controls: 0 for no effect and ±100 for the full control effect.
SMILES,HT1080NT lethal,IL-1B inflam inh,ELG1 DNA repair,HT1080 IDH1KD tx,DT40 TDP1 CPT,TDP1 cell noCPT
CC1(c2nnc(Cc3ccccc3)o2)CC(c2cccc(F)c2)=NO1 (centres undefined),-11.0%,18.9,-0.1%,6.0%,-0.3%,-2.7%
CCn1c(-c2ccccc2F)nc2cc(NC(C)=O)cc(C(=O)NCC3CCOCC3)c21,.,.,.,.,1.9%,-1.1%
Cc1cc(C)c([N+](=O)[O-])cc1-c1ccc(/C=N/c2c(-c3ccco3)nc3ccccn23)o1,-24.2%,-15.2,?,-26.2%,14.6µM*,14.6µM*
COc1ccc(C2=NOC(Cn3nc(-c4ccccc4)cc3C(=O)NCc3cccs3)C2)cc1 (centres undefined),-4.3%,-1.4,11.6µM*,-1.7%,?,9.2µM*
COc1ccccc1CNC(=O)CN(C)S(=O)(=O)c1ccc2c(c1)n(C)c(=O)c(=O)n2C,-0.8%,7.8,26.1%,12.1%,-2.4%,10.6%
O=C1N=C(N2CCC(Cc3ccccc3)CC2)S/C1=C/c1cn[nH]c1-c1ccccc1,0.3%,?,?,-10.3%,?,16.4µM*
CNc1nc2cc([N+](=O)[O-])c([N+](=O)[O-])cc2nc1NC,3.26µM*,-0.4,?,3.26µM*,2.31µM*,3.26µM*
O=C(Nc1ccc(Br)cc1)C1CCCN(S(=O)(=O)c2cccnc2)C1 (centres undefined),-2.7%,6.8,?,-1.2%,23.1µM*,25.9µM*
C[C@@]12CCC3[C@@](CCC4[C@@]3(C)CCC[C@@]4(C)C(=O)NC3CCCCC3)(CC1=O)C2 (some centres undefined),1.5%,11.6,-0.7%,3.9%,18.4µM*,23.1µM*
COc1ccc(-c2nc3c(C)cc(Br)cn3c2CC(C)(C)C)cc1OC,3.5%,12.9,.,-5.9%,-22.0%,-21.6%
O=c1ccc(=O)n(-c2ccccc2)[nH]1,5.3%,-5.6,7.4%,20.6%,16.4µM*,?
CC(C)C[C@@]12C(=O)N(c3cccc(Cl)c3)C(=O)N1[C@H](c1ccc(Br)cc1)[C@@H]1C(=O)N(C(C)(C)C)C(=O)[C@@H]12,6.1%,-21.2,24.1%,6.9%,?,?
CC(=O)Nc1ccc(Nc2cc(C)nc3c(-c4ccc(Cl)cc4)cnn23)cc1,-12.2%,-7.3,?,?,18.4µM*,23.1µM*
Cn1ccsc1=NC(=O)c1ccc([N+](=O)[O-])o1,-19.2%,-28.9,-9.6%,-21.4%,18.4µM*,?
COc1ccc(NC(=O)CCOc2ccc(C)cc2)c(OC)c1,9.7%,1.7,4.2%,6.3%,1.6%,10.6%
COc1ccccc1/C=C/CN1CCC(Oc2cc(C(=O)NC3CC3)ccc2OC)CC1,-0.9%,-8.4,7.2%,1.8%,?,2.06µM*
Cc1c(Cl)ccc2c(C(=O)Nc3cc(C(C)(C)C)on3)cc(-c3ccccn3)nc12,-0.9%,49.4,2.1%,1.5%,?,?
COc1ccccc1N1CCN(CCCNC(=O)c2cnn(-c3ccccc3)c2C2CCN(C(=O)OC(C)(C)C)CC2)CC1,.,.,.,.,16.4µM*,16.4µM*
CCCCNc1c(-c2ccc(SC(C)CC)cc2)nc2ccc(Cl)cn12 (centres undefined),-6.2%,0.0,.,-3.5%,?,29.1µM*
COc1ccc(/C=C/C(=O)NC(=S)NNC(=O)c2cnccn2)cc1,?,124.7,?,?,2.91µM*,5.17µM*
COc1ccc(CCNC(=O)C(=O)Nc2ccc(C)c(C)c2)cc1,.,.,.,.,-1.3%,-6.3%
Cc1onc(-c2ccccc2)c1C(=O)NC(=S)NNC(=O)c1ccc(O)cc1,-15.4%,61.3,-14.9%,?,?,13µM*
COc1cc(/C=N/NC(=O)NC23CC4CC(CC(C4)C2)C3)ccc1O,25.9µM*,?,16.0%,?,-23.9%,?
Oc1ccc(-c2csc(Nc3cccc4ccccc34)n2)cc1O,-12.3%,5.4,11.3%,-4.0%,0.92µM*,8.2µM*
c1ccc(-c2sc3ccccc3c2-c2ccc(OCCN3CCCCC3)cc2)cc1,-1.8%,-8.3,9.6%,2.0%,?,?
SMILES,HT1080NT lethal,IL-1B inflam inh,ELG1 DNA repair,HT1080 IDH1KD tx,DT40 TDP1 CPT,TDP1 cell noCPT
COc1ccc(CN2C(=O)N(c3ccc(C)cc3)C(=O)C2CC(=O)Nc2ccccc2)cc1OC (centres undefined),.,.,.,.,-27.3%,?
CS/C(=C/[N+](=O)[O-])Nc1cccc2c1C(C)CC2(C)C (centres undefined),-20.3%,0.0,6.6%,-15.0%,3.2%,-2.9%
COc1ccc(CCNC(=O)C(=O)NCc2ccccc2)cc1OC,16.4µM*,32.4,15.1%,20.6µM*,5.17µM*,5.17µM*
COCC(C)n1c(C)cc(C(=O)COC(=O)C2=NN(c3ccccc3)C(=O)CC2)c1C (centres undefined),.,.,12.9%,.,.,.
CC(NC(=O)CNC(=O)c1cccc(Cl)c1)c1ccccc1 (centres undefined),4.9%,1.8,?,0.0%,0.7%,-9.4%
COC(=O)c1ccc(NC(=S)NC(=O)c2c(-c3ccccc3)noc2C)cc1,-5.6%,3.9,?,1.5%,13.6%,-3.8%
COc1cc(C)ccc1OCC(=O)OCC(=O)NCC1CCCCC1,6.5%,-6.0,8.6%,12.6%,-1.2%,8.3%
COc1ccc(-c2c(C)nn3c(NC4CCCC4)cc(C)nc23)cc1OC,-2.8%,-3.7,?,-12.2%,?,?
Cc1cccc(C(=O)N(C(=O)c2cccc(C)c2)N(C)C)c1,0.8%,17.8,.,-2.6%,1.3%,-23.3%
CCCC(C)NC(=O)Cc1ccc(S(=O)(=O)N2CCOCC2)s1 (centres undefined),0.4%,33.3,-3.5%,4.0%,-13.2%,-0.9%
COc1ccc(C(=O)COC(=O)CNC(=O)c2ccccc2)cc1F,-2.0%,8.6,2.5%,19.2%,2.7%,-12.8%
COc1ccc(NC(=O)C(OC(=O)c2cnccn2)c2ccccc2)cc1Cl (centres undefined),11.1%,8.3,7.6%,0.2%,-24.4%,-6.1%
CCOc1ccc(-c2nc(S(=O)(=O)c3ccccc3)c(NCc3cccnc3)o2)cc1,-0.5%,?,14.6µM*,-9.9%,?,?
O=C(NCCCn1ccnc1)c1sc2cccc(F)c2c1Cl,5.3%[9.24 µM],-11.8,4.2%,-4.2%,-22.8%,?
COCC1CCN(C(=O)c2cc(COc3ccc(C)c(C)c3)on2)C1 (centres undefined),14.0%,i,3.1%,18.6%,-25.0%,-11.0%
